Measurements reported in PubChem BioAssay (NCATS).
Results filed as inconclusive are left out. Where a call stands in place of a potency, no number is given. Active and inactive are the calls of the source. Calls follow the shape of the dose curve; as a rule, active = well fitted curve in the direction sought with a large enough effect; inconclusive = small, poorly fitted or top-dose-only effect, or another doubt; inactive = no such curve, though single readings can be large; an effect the other way counts as inactive or inconclusive.

Legend:
[1] = qHTS to identify inhibitors of the type 1 interferon - major histocompatibility complex class I in skeletal muscle: primary screen against the NCATS LOPAC collection (AID 1347405);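 also: lytic HiBiT luminescence reporting HLA-B protein level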; also: potency is read from the fitted curve at half-maximal effect
In short: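 After 24 h at 37 C with compounds (7-point, 1:4.3 dilutions, 46 uM top final) plus 4 ng/ml IFN-beta, luminescence from lytic HiBiT detection was measured. HLA-B*08:01 in C25cl48 myoblasts carried an endogenous C-terminal HiBiT tag; medium lacked dexamethasone.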

[2] = qHTS for inhibitors of adenylyl cyclases using a fission yeast platform: a pilot screen against the NCATS LOPAC library (AID 1347410)
In short: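 Inhibition of GNAS-stimulated AC9 activity in S. pombe was inferred from derepression of a PKA-repressed fbp1-GFP reporter, measured as cytometric fluorescence after 18 h at 30C with compounds at up to 57 µM.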

[3] = Viability qHTS for inhibitors of the SERCaMP assay screened against the NCATS CANVASS Library (AID 1347400); also: nearly all actives have a fitted effect of over 70% in size; also: potency is read from the fitted curve at half-maximal effect
In short: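 CellTiter-Glo luminescence measured cytotoxicity after 48 h at 37C of compound treatment (11-point series). Cells were SH-SY5Y-GLuc SERCaMP MJH297 derivatives, seeded at 1000 per well 4 h beforehand.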

[4] = Redox Reaction Profiling qHTS: Assay Interference Panel against the NCATS CANVASS Library (AID 1347401)
In short: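 Redox-cycling liability assessed as DTT-driven conversion of resazurin (5 uM, with 200 uM DTT, HEPES pH 7.3) to fluorescent resorufin. Fluorescence at 525/598 nm measured initially and after 15 min dark incubation.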

[5] = qHTS to identify inhibitors of the type 1 interferon - major histocompatibility complex class I in skeletal muscle: primary screen against the NCATS Pharmaceutical Collection (AID 1347407);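 also: luminescence of HiBiT knocked into endogenous HLA-B as interferon-induced MHC class I level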
In short: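 A qHTS format is used: 8-point, 1:5 compound series with 46 uM top final concentration, applied alongside 4 ng/ml IFN-beta to HLA-B*08:01-HiBiT knock-in myoblasts. Luminescence is measured after 24 h treatment.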

[6] = molecular target: Protein phosphatase 1D (Homo sapiens) (UniProt O15297); experiment: RapidFire Mass Spectrometry qHTS Assay for Modulators of WT P53-Induced Phosphatase 1 (WIP1) (AID 1347424);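 also: amount of dephosphorylated VEPPL-S-QETFS peptide product formed by WIP1; series mostly up to about 63 µM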
In short: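 RapidFire mass spectrometry measured dephosphorylated peptide after 5 min room-temperature reaction of 2 uM VEPPL-pS-QETFS with 10 nM WIP1 (50 mM Tris-HCl pH 7.5, 30 mM MgCl2, 0.1 mM EGTA, BSA), following 1 hr compound preincubation; 1 uM isotope-labelled product standard.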

[7] = molecular target: Protein phosphatase 1D (Homo sapiens) (UniProt O15297); experiment: Rhodamine-PBP qHTS Assay for Modulators of WT P53-Induced Phosphatase 1 (WIP1) (AID 1347425)
In short: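 5 nM WIP1 + 10 uM Rh-PBP, 50 mM Tris pH 7.5, 30 mM MgCl2, 1 mM TCEP, 0.1 mM EGTA, BSA; cpds pinned, 1 hr RT; + 10 uM phosphopeptide; fluorescence 1-min reads x 11 min; delta = f1 - f0.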

[8] = Validation qHTS assay for inhibitors of Activation Induced Cytidine Deaminase (AID): UDG Counterscreen signal (AID 1347427)
In short: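 Fluorescence at 560 nm excitation, 665 nm emission reports UDG signal after 250 mM NaOH (2x) addition and 30 min. Enzymes (AID 1 uM, UDG 2 U/mL, at 4/3x) preincubated 10 min with compound, then 4 h with 4x 250 nM DJC20/DJC23 substrate at room temperature.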

[9] = qHTS for inhibitors of Wild type Zika virus screened against the NCATS CANVASS Library (AID 1347396);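 also: ATP luminescence of surviving cells so rescue from viral cell killing; series mostly up to about 46 µM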
In short: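 Protection against wild-type Zika cytopathic effect is measured in African green monkey Vero 766 cells exposed to an 11-point compound series. Surviving cells are quantified by CellTiter Glo luminescence after 72 h.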

Chain of Protein phosphatase 1D (Homo sapiens) (O15297 whole entry, looked up): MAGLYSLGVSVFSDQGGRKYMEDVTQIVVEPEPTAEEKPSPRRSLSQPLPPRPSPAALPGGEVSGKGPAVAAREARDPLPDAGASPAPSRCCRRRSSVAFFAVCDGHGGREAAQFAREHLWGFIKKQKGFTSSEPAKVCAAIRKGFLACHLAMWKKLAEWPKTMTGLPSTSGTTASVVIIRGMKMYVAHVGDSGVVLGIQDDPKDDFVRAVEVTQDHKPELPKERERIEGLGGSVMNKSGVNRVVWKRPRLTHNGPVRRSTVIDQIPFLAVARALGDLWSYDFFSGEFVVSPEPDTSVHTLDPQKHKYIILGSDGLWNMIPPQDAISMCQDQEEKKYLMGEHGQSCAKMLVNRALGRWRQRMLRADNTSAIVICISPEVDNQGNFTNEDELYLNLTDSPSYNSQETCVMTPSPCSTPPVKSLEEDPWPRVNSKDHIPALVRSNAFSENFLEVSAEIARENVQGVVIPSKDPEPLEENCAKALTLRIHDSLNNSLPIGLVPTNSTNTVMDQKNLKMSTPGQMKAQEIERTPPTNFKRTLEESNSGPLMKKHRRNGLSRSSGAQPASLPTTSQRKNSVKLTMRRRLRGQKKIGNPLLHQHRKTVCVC

SMILES: CC[C@H]1OC(=O)[C@H](C)C(O[C@H]2C[C@@](C)(OC)[C@@H](O)[C@H](C)O2)[C@H](C)[C@@H](OC2O[C@H](C)C[C@H](N(C)C)[C@H]2O)[C@](C)(O)C[C@@H](C)CN(C)[C@H](C)[C@@H](O)[C@]1(C)O (stereo not given in full)
- Potency [1]: inactive
- outcome [2]: inactive

SMILES: CC(C)(NS(=O)(=O)c1ccc(Oc2ccc(F)cc2)cc1)C(=O)NO
- Potency [1]: inactive
- outcome [2]: inactive

SMILES: CN(CCCOc1ccc(Cc2ccccc2)cc1)CCC(=O)O
- Potency [1]: inactive
- outcome [2]: inactive

SMILES: O=[N+]([O-])c1ccc(CNc2nc(NCc3cccc(C(F)(F)F)c3)nc3nc[nH]c23)cc1
- Potency [1]: inactive
- outcome [2]: inactive

SMILES: O=C1NC(=O)c2c1c(-c1ccccc1)cc1[nH]c3ccc(O)cc3c21
- Potency [1]: 14.1 µM (active)
- outcome [2]: inactive

SMILES: Nc1ccn([C@H]2O[C@H](CO)[C@@H](O)C2(F)F)c(=O)n1
- Potency [1]: inactive
- outcome [2]: inactive

SMILES: CO[C@H]1O[C@@H]2O[C@]3(C)CC[C@@H]4[C@@H](C)CC[C@H]([C@H]1C)[C@]24OO3
- Potency [1]: inactive
- outcome [2]: inactive

SMILES: COc1ccc(/C=C2\COc3ccc(C)cc3C2=O)cc1O
- Potency [1]: 14.1 µM (active)
- outcome [2]: inactive

SMILES: NS(=O)(=O)c1ccc(-n2nc(C(F)(F)F)cc2-c2ccc(Cl)cc2)cc1
- Potency [1]: inactive
- outcome [2]: inactive

SMILES: Nc1nc2c(ncn2[C@@H]2O[C@H](CO)[C@@H](O)[C@@H]2O)c(=O)[nH]1
- Potency [1]: inactive
- outcome [2]: inactive

SMILES: S=c1[nH]c(-c2ccccc2)cn1-c1ccccc1
- Potency [1]: inactive
- outcome [2]: inactive

SMILES: CC(C)c1cccc(C(C)C)c1N1C(=O)c2ccc(O)cc2C1=O
- Potency [1]: inactive
- outcome [2]: inactive

SMILES: CS(=O)(=O)c1ccc(-n2nc(C(F)(F)F)cc2-c2ccc(F)cc2)cc1
- Potency [1]: inactive
- outcome [2]: inactive

SMILES: C[N+]1(C)C2CC(OC(=O)[C@H](CO)c3ccccc3)CC1C1OC12 (stereo not given in full)
- Potency [1]: inactive
- outcome [2]: inactive

SMILES: CN[C@H](CC(C)C)C(=O)N[C@H]1C(=O)N[C@@H](CC(N)=O)C(=O)N[C@H]2C(=O)N[C@H]3C(=O)N[C@H](C(=O)N[C@H](C(=O)O)c4cc(O)cc(O)c4-c4cc3ccc4O)[C@H](O)c3ccc(c(Cl)c3)Oc3cc2cc(c3O[C@@H]2O[C@H](CO)[C@@H](O)[C@H](O)[C@H]2O[C@H]2C[C@](C)(N)[C@H](O)[C@H](C)O2)Oc2ccc(cc2Cl)[C@H]1O
- Potency [1]: inactive
- outcome [2]: inactive

SMILES: O=c1cc(-c2ccccc2)oc2c(O)c(O)ccc12
- Potency [3]: 34 µM (active)
- outcome [4]: inactive
- Potency [1]: inactive
- outcome [2]: inactive

SMILES: CCCCCCCCCCCCCCCCCCN(CCCCCCCCCCCCCCCCCC)CCCN(CCO)CCO
- Potency [1]: inactive
- outcome [2]: inactive

SMILES: COc1ccccc1CN[C@@H]1CCCN[C@@H]1c1ccccc1
- Potency [1]: inactive
- outcome [2]: inactive

SMILES: Nc1ccn([C@@H]2O[C@H](CO)[C@@H](O)[C@@H]2O)c(=O)n1
- Potency [1]: inactive

SMILES: COc1ccc(C(=O)/C(Cc2cc(OC)c(OC)c(OC)c2)=C(\C(=O)O)c2ccc3c(c2)OCO3)cc1
- Potency [1]: 14.1 µM (active)
- outcome [2]: inactive

SMILES: Brc1cc2c(cc1[C@H]1Nc3ccccc3[C@H]3C=CC[C@H]31)OCO2
- Potency [1]: inactive
- outcome [2]: inactive

SMILES: CCCC(CCC)C(=O)OC1CC2CCC(C1)[N+]2(C)C (stereo not given)
- Potency [1]: inactive
- outcome [2]: inactive

SMILES: CC(N)C(=O)OC(C)(C)Cc1ccc(Cl)cc1 (stereo not given)
- Potency [1]: inactive
- Potency [5]: inactive
- outcome [2]: inactive
- Potency [6]: inactive
- outcome [7]: inactive
- Potency [8]: inactive

SMILES: CCNC(=O)[C@H]1O[C@@H](n2cnc3c(N)nc(NCCc4ccc(CCC(=O)O)cc4)nc32)[C@H](O)C1O (stereo not given in full)
- Potency [1]: inactive
- outcome [2]: inactive

SMILES: CCNc1nc2c(ncn2[C@H]2C[C@H](O)[C@@H](CO)O2)c(=O)[nH]1
- Potency [1]: inactive
- outcome [2]: inactive

SMILES: O=C(CCSCc1ccco1)NNC(=O)N1Cc2ccccc2Oc2ccc(Cl)cc21
- Potency [1]: inactive
- outcome [2]: inactive

SMILES: CN1CC(=O)N/C1=N/C(=O)Nc1cccc(Cl)c1
- Potency [1]: inactive
- Potency [5]: inactive
- outcome [2]: inactive
- Potency [6]: inactive
- outcome [7]: inactive
- Potency [8]: inactive

SMILES: O=C(Nc1ccc2[nH]ncc2c1)C1CCC1
- Potency [1]: inactive
- outcome [2]: inactive

SMILES: Cn1c(=O)c(-c2c(Cl)cccc2Cl)cc2cnc(Nc3ccc(N4CCOCC4)cc3)nc21
- Potency [1]: 0.631 µM (active)
- outcome [2]: inactive

SMILES: O=C(CCc1ccncc1)NNC(=O)N1Cc2ccccc2Oc2ccc(Cl)cc21
- Potency [1]: inactive
- outcome [2]: inactive

SMILES: O=C(O)c1cc(O)c(O)c(O)c1
- outcome [9]: inactive
- Potency [3]: inactive
- outcome [4]: inactive
- Potency [6]: inactive
- outcome [7]: inactive

SMILES: COc1ccc(Br)cc1S(=O)(=O)NC(=O)/C=C/c1ccccc1Cc1ccc2ccccc2c1
- Potency [1]: inactive
- outcome [2]: inactive

SMILES: CC[C@H]1OC(=O)[C@H](C)[C@@H](O[C@H]2C[C@@](C)(OC)[C@@H](O)[C@H](C)O2)[C@H](C)[C@@H](O[C@@H]2O[C@H](C)C[C@H](NC)[C@H]2O)[C@](C)(O)C[C@@H](C)CN(C)[C@H](C)[C@@H](O)[C@]1(C)O
- Potency [1]: inactive
- outcome [2]: inactive

SMILES: COCCOc1cc2nc[nH]c(=O)c2cc1OCCOC
- Potency [1]: inactive
- outcome [2]: inactive

SMILES: COCCOc1cc2ncnc(Cl)c2cc1OCCOC
- Potency [1]: inactive
- outcome [2]: inactive

SMILES: CCC1C(=O)OCC1Cc1cncn1C (stereo not given)
- Potency [1]: inactive
- Potency [5]: inactive
- outcome [2]: inactive
- Potency [6]: inactive
- outcome [7]: inactive
- Potency [8]: inactive

SMILES: CCOC(=O)C1=C(C)NC(C)=C(C(=O)OCC)C1c1c(F)c(F)c(F)c(F)c1F
- Potency [1]: 20 µM (active)
- outcome [2]: inactive

SMILES: O=C1NC(O)=NC1(c1ccccc1)c1ccccc1
- Potency [1]: inactive
- outcome [2]: inactive

SMILES: O=C1NCc2c1c1c3ccccc3[nH]c1c1[nH]c3ccccc3c21
- Potency [1]: 7.94 µM (active)
- outcome [2]: inactive

SMILES: OCC1O[C@H]([S-])[C@H](O)[C@@H](O)[C@@H]1O.[Au+] (stereo not given in full)
- Potency [1]: 17.8 µM (active)
- outcome [2]: inactive
- Potency [8]: inactive

SMILES: COc1ccccc1CNCCCCCCNCCCCCCCCNCCCCCCNCc1ccccc1OC
- Potency [1]: inactive
- outcome [2]: inactive
- Potency [8]: inactive
